Experimental data from the supplement of paper PMC3334620.
Over roughly 33,000 sequences, “E-score (-0.5 to 0.5)” has its median near -0.043; the highest 2% begin near 0.37. The entries come from a sample that favours the highest values as a whole.

These sequences were tested against T1, Upc2 (UniProt Q12151) (assay: PBM E-score (8-mer binding enrichment) (E-score (-0.5 to 0.5)); higher = stronger / more preferred TF binding). Conditions: protein concentration: 200 nM; construct: GST-full length.
T1 sequence: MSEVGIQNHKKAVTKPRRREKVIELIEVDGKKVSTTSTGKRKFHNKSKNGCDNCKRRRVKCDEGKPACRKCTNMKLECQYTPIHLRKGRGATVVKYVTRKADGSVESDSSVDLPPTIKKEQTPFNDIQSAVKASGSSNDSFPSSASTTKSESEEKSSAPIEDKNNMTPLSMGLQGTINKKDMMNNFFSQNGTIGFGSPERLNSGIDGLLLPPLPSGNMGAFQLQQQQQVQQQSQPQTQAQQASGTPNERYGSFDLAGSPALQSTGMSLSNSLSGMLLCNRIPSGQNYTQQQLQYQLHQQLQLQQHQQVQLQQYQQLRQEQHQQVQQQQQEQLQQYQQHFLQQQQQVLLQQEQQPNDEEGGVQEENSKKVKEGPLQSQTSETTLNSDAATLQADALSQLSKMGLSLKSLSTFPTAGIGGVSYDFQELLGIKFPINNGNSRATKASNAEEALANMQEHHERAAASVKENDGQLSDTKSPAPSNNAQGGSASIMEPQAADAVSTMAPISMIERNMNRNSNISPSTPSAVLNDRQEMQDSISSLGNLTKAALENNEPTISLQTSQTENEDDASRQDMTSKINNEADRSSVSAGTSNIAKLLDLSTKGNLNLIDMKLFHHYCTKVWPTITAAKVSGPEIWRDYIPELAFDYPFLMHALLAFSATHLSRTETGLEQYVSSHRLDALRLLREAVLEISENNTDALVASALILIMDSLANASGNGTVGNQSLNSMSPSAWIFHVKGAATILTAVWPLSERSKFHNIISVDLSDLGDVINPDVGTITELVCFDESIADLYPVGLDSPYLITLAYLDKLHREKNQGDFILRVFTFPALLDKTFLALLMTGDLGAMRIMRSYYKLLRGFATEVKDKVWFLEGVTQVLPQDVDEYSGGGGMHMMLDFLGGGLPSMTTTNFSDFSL
Protocol: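 Universal 'all 10-mer' protein binding microarrays (Agilent AMADID 015681) probed with GST-tagged S. cerevisiae TFs (full-length or DBD) made by in vitro transcription/translation (PURExpress), about 100-200 nM. Bound TF was detected with fluorescent anti-GST. Each ungapped 8-mer (which stands for itself and its reverse complement) is scored by the PBM enrichment score (E-score), a modified Wilcoxon-Mann-Whitney statistic from -0.5 to +0.5, computed with the Universal PBM Analysis Suite. Scale: above 0.35 generally sequence-specific binding.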

Row | Sequence | PBM E-score
1 | CGTATACA | 0.474
2 | AGGTGCTG | -0.387
3 | GGTTCAGA | -0.186
4 | AAACGCTG | 0.244
5 | ACGAGGCC | 0.381
6 | TGTATAAA | 0.156
7 | AGTACGCC | -0.0728
8 | CCTGAGAA | -0.0858
9 | GACGAATC | 0.138
10 | ATTCCATC | 0.0445
11 | GATCTCTA | -0.0508
12 | AGGAACCC | 0.0161
13 | GCGTACAC | 0.33
14 | GTTCTCTA | 0.102
15 | GGGAACAA | 0.0652
16 | GATGAGGA | -0.0777
17 | CCTATACA | 0.151
18 | AGTTTAGA | -0.00847
19 | GGCGTCCA | -0.398
20 | ACACGAAA | 0.197
21 | GTTACGGA | 0.233
22 | ATTCGTTG | 0.215
23 | AGCCGTAG | -0.0316
24 | ACAAGCCC | -0.1
25 | AGTACACA | 0.143

Row | Sequence | PBM E-score
26 | AACGGAAA | 0.216
27 | GGTATGAC | -0.204
28 | CAAGGTGG | -0.0983
29 | CGCGTTTC | 0.0838
30 | CCGCATAA | 0.121
31 | GTACGAAC | 0.467
32 | GATCAATC | -0.104
33 | ATACGGAT | 0.357
34 | CTCTCGTA | 0.453
35 | AGTACGAA | 0.384
36 | ATACGCAG | 0.352
37 | ATCGCAGC | 0.085
38 | ACGTTTTG | -0.0436
39 | CATATCAG | -0.165
40 | GATACGCC | 0.189
41 | ACGAGCCG | 0.371
42 | GGTATACC | 0.214
43 | ACCTTGGG | -0.219
44 | GGCCAACC | -0.0824
45 | ACTATACA | 0.11
46 | GCAGTACC | -0.124
47 | CACAAGGC | -0.308
48 | CATGAGGC | -0.218
49 | AATACGAA | 0.424
50 | CACGAATC | 0.0313

Row | Sequence | PBM E-score
51 | ATTATACA | 0.0589
52 | CGGGCTAG | -0.117
53 | ATATACTC | -0.0113
54 | GATACGGC | 0.324
55 | AAAACGAA | 0.283
56 | CAAGGTTA | 0.0313
57 | ATACGATA | 0.472
58 | CGTTTGGA | 0.428
59 | CGTTCGTA | 0.45
60 | ATATACGA | 0.492
61 | TACGTACA | 0.341
62 | GGTACGGA | 0.355
63 | TCAACGAA | 0.249
64 | CACTCGTC | 0.0141
65 | TAACGGGA | 0.0733
66 | GCGTTTAA | 0.4
67 | CCGATACA | 0.159
68 | ATGGTCTG | -0.129
69 | CGTTTAAG | 0.468
70 | TCATACAA | 0.0325
71 | CATACGCG | 0.313
72 | ATATACAC | 0.193
73 | CATGAGTC | -0.0488
74 | ATACGGGC | 0.426
75 | CCACGATA | -0.0526

Row | Sequence | PBM E-score
76 | CAGAACGC | -0.0286
77 | CCATCGTA | 0.44
78 | CCCGTTTC | 0.197
79 | ACTATCAC | 0.0913
80 | AACATTGT | 0.0538
81 | CACGAGCG | 0.17
82 | TCTGATCA | -0.317
83 | AACGATAC | 0.413
84 | ATAGTACC | -0.084
85 | GGATTTAC | 0.00936
86 | ACGTTCCA | 0.116
87 | AGTACGAC | 0.409
88 | GATCACGA | -0.00109
89 | AGTGCAGC | -0.22
90 | CAGATGGC | -0.0004
91 | AATTATGC | 0.0912
92 | CACGTAGA | 0.0732
93 | GAAACGGA | 0.199
94 | AAATACGA | 0.449
95 | CGCAGCCC | -0.0774
96 | TAACGAGA | 0.391
97 | TAACTCGA | 0.109
98 | CGGGAACA | 0.184
99 | CACGTAAG | 0.105
100 | CTTCATCC | -0.177

Row | Sequence | PBM E-score
101 | CTACGGGA | 0.00845
102 | GGATGGCA | 0.0444
103 | GCACGAAC | 0.25
104 | ATACATGC | 0.169
105 | GTAACCGA | 0.322
106 | ACTTTACT | -0.151
107 | AGCGAATG | 0.177
108 | AGACGGCG | -0.0186
109 | GGTTATAC | 0.383
110 | GCCGCGTA | 0.271
111 | CTTCACGC | 0.0017
112 | AATACGCT | 0.212
113 | AGTCGTTA | 0.317
114 | GCGAATTA | 0.179
115 | GTACTCTA | -0.0205
116 | CGGACGAG | -0.165
117 | CGAACGCC | 0.0792
118 | AACGAAAA | 0.368
119 | AATCGTTG | 0.142
120 | AGGGTAGG | -0.331
121 | TAACGATA | 0.387
122 | CTACGACA | 0.311
123 | ATATCTAG | -0.0547
124 | TAAACGCA | 0.399
125 | AAACGGAG | 0.34

Row | Sequence | PBM E-score
126 | TGTACAAA | 0.0122
127 | CGTTCCCA | 0.373
128 | TGTGCGAA | 0.0333
129 | CATACGCA | 0.313
130 | GTACGGTA | 0.365
131 | CGTTTAGC | 0.48
132 | CACAGGCG | -0.208
133 | ATGGGTTA | -0.00164
134 | ACGAGTAC | 0.419
135 | CGTACAAA | 0.421
136 | AGTGTACC | -0.0597
137 | GACCCGAA | -0.0162
138 | CAGATTCC | -0.195
139 | CCGAACGC | 0.0534
140 | CCCGTAAG | 0.208
141 | GACGAGCA | 0.00509
142 | ATCCGAAC | 0.146
143 | CATGTACA | -0.00834
144 | CGTTTGTC | 0.34
145 | CCATACGG | 0.396
146 | ATCATACC | -0.02
147 | CGACGACA | 0.173
148 | GGCGTCTA | -0.152
149 | CATACGTC | 0.215
150 | CTATAATA | -0.055

Row | Sequence | PBM E-score
151 | GGTACAAC | -0.0773
152 | AATATCTG | -0.124
153 | AACGAAGA | 0.424
154 | CTGAACGC | 0.121
155 | AGATCGTA | 0.387
156 | CCCTATAC | 0.342
157 | GCGTACCA | 0.215
158 | AACATCAT | -0.094
159 | CCGTATCG | 0.319
160 | ACGACACC | 0.374
161 | ACTGTACA | 0.133
162 | CGTACCAG | 0.39
163 | CGTTCATC | 0.353
164 | CGTTAAAC | 0.411
165 | CGTACACA | 0.418
166 | CGTATATA | 0.458
167 | ACCACTGG | -0.0523
168 | ATGGTGGG | -0.278
169 | CTACGCTA | -0.04
170 | CGTTCAAC | 0.382
171 | TCAGATGA | -0.197
172 | ATCGTGAG | -0.165
